This note sets out measurements from PubChem BioAssay (NCATS).

Experiment [1] is described as follows: AP1 Signaling Pathway (AID 357).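 Further: ME-180 reporter cells stimulated with EGF at its EC50 level; on the % scale 0 is the no-effect control and ±100 the full control effect.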 An outline of the steps:
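Modulation of EGF-driven AP-1 transcription was assessed with a beta-lactamase reporter in ME-180 cells. Compound and EC50 EGF were co-incubated 5 hours at 37 °C before 2.5-hour CCF4 loading at room temperature and dual-emission reading.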

Experiment [2] deals with Cytochrome P450 1A2 (Homo sapiens) (UniProt P05177). The experiment is described as follows: p450-cyp1a2 (AID 410; calls by dose curve; further: potency means the concentration at half of the fitted maximal effect;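 on activity change, negative = inhibition: -100% = full effect of reference inhibitor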). An outline of the steps:
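Read-out is luminescence from luciferin produced by CYP1A2 demethylation of Luciferin-ME (100uM, at Km). Detection reagent stopped the 60 min NADPH-dependent reaction; signals were normalized to 57 uM furafylline.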

The nature of experiment [3]: NFAT Signaling Pathway (AID 444).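 Further: carbachol stimulus at about its EC50 of 1 µM final; on the % scale 0 is the no-effect control and ±100 the full control effect.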 The conditions noted are these: Jurkat NFAT-bla M1, carbachol, beta-lactamase ratio, 5 h. The gist of the method:
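Jurkat cells carrying an NFAT-driven β-lactamase reporter and co-transfected muscarinic M1 receptor were treated with compound plus carbachol (1 uM final, an EC50 level) for 5 h at 37 °C. CCF4 loading followed for 1 h at RT; 460/530 nm ratio gave %activity.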

The nature of experiment [4]: Stat Signaling Pathway (AID 446).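 Further: ME-180 cervical cancer cells given 40 pM IL-6 alongside compound; SIE-controlled beta-lactamase reporter measured as 460/530 nm FRET emission ratio; on the % scale 0 is the no-effect control and ±100 the full control effect.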 Conditions: ME-180 (cervical carcinoma) SIE beta-lactamase reporter, IL-6 stimulated, 5 h. The gist of the method: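 FRET read-out (405 nm excitation, 460/530 nm emission) of a beta-lactamase reporter under a STAT-inducible element in ME-180 cervical carcinoma cells. Cells with compound receive 40 pM IL-6 for 5 h. Values are normalised to AC90 stimulation and AC90 JAK-inhibitor controls.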

The target of experiment [5] is Glucocorticoid receptor (Homo sapiens) (UniProt P04150). The experiment in a line: GR-GFP Redistribution (AID 450;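 active means compounds whose dose series gives a full or clear partial fitted curve of increased nuclear translocation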; further: potency means the concentration at half of the fitted maximal effect). Conditions: U2OS GR-GFP nuclear translocation, laser cytometry, 2 h.
Glucocorticoid receptor (Homo sapiens), sequence (P04150 whole entry, looked up): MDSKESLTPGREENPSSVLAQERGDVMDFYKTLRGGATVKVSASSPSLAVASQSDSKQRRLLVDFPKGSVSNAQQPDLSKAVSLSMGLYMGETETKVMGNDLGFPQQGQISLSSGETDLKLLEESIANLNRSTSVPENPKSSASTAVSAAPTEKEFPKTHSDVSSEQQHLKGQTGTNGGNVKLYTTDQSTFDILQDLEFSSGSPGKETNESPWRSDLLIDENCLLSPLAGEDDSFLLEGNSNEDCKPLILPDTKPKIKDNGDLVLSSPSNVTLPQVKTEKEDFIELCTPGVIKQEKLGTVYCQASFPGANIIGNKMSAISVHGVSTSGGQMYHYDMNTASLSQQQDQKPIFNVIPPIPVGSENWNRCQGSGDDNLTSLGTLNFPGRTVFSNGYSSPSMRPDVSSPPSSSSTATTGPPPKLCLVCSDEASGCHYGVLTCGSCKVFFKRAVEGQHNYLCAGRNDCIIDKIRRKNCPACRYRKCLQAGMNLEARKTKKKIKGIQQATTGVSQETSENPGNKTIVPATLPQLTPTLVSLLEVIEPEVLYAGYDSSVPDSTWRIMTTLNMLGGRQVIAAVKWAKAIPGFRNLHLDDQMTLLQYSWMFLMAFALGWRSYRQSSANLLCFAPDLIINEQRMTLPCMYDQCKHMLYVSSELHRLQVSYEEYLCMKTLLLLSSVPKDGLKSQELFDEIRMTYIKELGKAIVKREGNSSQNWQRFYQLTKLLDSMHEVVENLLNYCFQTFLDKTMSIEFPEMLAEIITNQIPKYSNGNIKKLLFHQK

Where “and” joins values, the source holds several entries; their conditions need not be identical. Equal entries are not always repeated. Unmarked numbers belong to inactive results. Records with an inconclusive call do not appear. Calls of active or inactive are those of the source. Unless noted, the call rests on the fitted dose curve; in most records, active means well fitted curve in either direction with a large enough effect (not every such curve was filed as active); inconclusive means small, poorly fitted or top-dose-only effect, or another doubt; inactive means flat fitted curve, though single readings scatter.

Cytochrome P450 1A2 (Homo sapiens), sequence (P05177 whole entry, looked up): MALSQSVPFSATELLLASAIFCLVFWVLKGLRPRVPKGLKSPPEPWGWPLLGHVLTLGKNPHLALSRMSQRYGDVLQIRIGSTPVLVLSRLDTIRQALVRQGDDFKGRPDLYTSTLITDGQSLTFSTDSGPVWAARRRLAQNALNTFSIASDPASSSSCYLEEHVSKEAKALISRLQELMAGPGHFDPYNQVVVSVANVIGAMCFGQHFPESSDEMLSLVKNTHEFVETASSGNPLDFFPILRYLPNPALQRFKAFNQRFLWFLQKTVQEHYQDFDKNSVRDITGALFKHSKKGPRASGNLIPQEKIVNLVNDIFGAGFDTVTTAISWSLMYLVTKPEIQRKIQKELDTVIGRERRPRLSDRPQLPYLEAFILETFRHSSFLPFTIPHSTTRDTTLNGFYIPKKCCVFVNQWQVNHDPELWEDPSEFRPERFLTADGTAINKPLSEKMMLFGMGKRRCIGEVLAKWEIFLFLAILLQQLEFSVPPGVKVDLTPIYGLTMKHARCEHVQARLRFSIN

`N[C@@H]1C[C@H]1c1ccccc1`: in experiment [1], the molecule was classed as inactive. In experiment [2], the Potency was 15.8 µM (active). For the same molecule, the activity change, negative = inhibition in experiment [3] (at 38 µM (top of the series)) was -3.2%. The activity, negative = inhibition in experiment [4] (at 38 µM (top of the series)) was 20.3%.

In the case of `COc1ccc(Cc2nccc3cc(OC)c(OC)cc23)cc1OC`, the outcome in experiment [1] was inactive. Further, the activity change, negative = inhibition in experiment [3] (at 17.2 µM (top of the series)) is -29.4%. For the same molecule, the values for the activity, negative = inhibition in experiment [4] (at 17.2 µM (top of the series)) and in experiment [4] (at 38 µM (top of the series)) were -7.28% and -33.5%, respectively.

Regarding `Nc1ccncc1`, the call in experiment [1] was inactive. In addition, the Potency result in experiment [2] was “inactive”. Moreover, the activity change, negative = inhibition in experiment [3] (at 38 µM (top of the series)) is -3.97%. In experiment [4] (at 38 µM (top of the series)), the activity, negative = inhibition is 18.2%.

Take `O=C1CC[C@@]2(O)[C@H]3Cc4ccc(O)c5c4[C@@]2(CCN3CC2CC2)[C@H]1O5`: in experiment [1], the outcome was inactive. Besides, in experiment [3] (at 17.2 µM (top of the series)), the activity change, negative = inhibition is 1.18%. Besides, the activity, negative = inhibition in experiment [4] (at 17.2 µM (top of the series)) is 2.9%.

`O=[N+]([O-])c1cc([As](=O)(O)O)ccc1O`: the outcome in experiment [1] was inactive. Besides, the Potency result in experiment [2] is “inactive”. Further, the activity change, negative = inhibition in experiment [3] (at 17.2 µM (top of the series)) is -8.47%. Also, the activity, negative = inhibition in experiment [4] (at 17.2 µM (top of the series)) is 10.9%. In addition, in experiment [5], the Potency was over 20.6 µM.

Consider `NCC(CC(=O)O)c1ccc(Cl)cc1` (stereo unspecified), for which, in experiment [1], the outcome was inactive. Also, the activity change, negative = inhibition in experiment [3] (at 17.2 µM (top of the series)) was 12.1%. In addition, the activity, negative = inhibition in experiment [4] (at 17.2 µM (top of the series)) is 6.38%. For the same molecule, the Potency in experiment [5] is over 20.6 µM.

In the case of `CCCN1CCC[C@@H]2Cc3[nH]ncc3C[C@H]21`, the outcome in experiment [1] was inactive. Moreover, the Potency result in experiment [2] was “inactive”. For the same molecule, the activity change, negative = inhibition in experiment [3] (at 17.2 µM (top of the series)) was 24.4%; in experiment [3] (at 38 µM (top of the series)) it was 7.41% and -8.14%. The activity, negative = inhibition was 8.2% in experiment [4] (at 17.2 µM (top of the series)); -2.11% and 14.3% in experiment [4] (at 38 µM (top of the series)). Also, in experiment [5], the Potency is > 46 µM and > 20.6 µM.

On to `Cc1cccc(C)c1NC1=NCCCS1`, for which the molecule was called inactive in experiment [1]. Moreover, the Potency result in experiment [2] was “inactive”. Further, in experiment [3] (at 38 µM (top of the series)), the activity change, negative = inhibition is -14.8%. Moreover, the figures for the activity, negative = inhibition in experiment [4] (at 17.2 µM (top of the series)) and in experiment [4] (at 38 µM (top of the series)) were 3.23% and 9.43%, respectively.

`Cc1ccc(S(=O)(=O)N[C@@H](CCCCN)C(=O)CCl)cc1`: in experiment [1], the outcome was inactive. In experiment [2], the Potency entry is “inactive”. For the same molecule, in experiment [3] (at 38 µM (top of the series)), the activity change, negative = inhibition is -22.6%. Further, the activity, negative = inhibition in experiment [4] (at 38 µM (top of the series)) is -67% (active). Further, the Potency in experiment [5] was over 46 µM.

On to `N#CC(C#N)=Cc1ccc(O)c(O)c1`, for which, in experiment [1], the call was inactive. In addition, the Potency in experiment [2] is 15.8 µM (active) and 5.01 µM (active). For the same molecule, the activity change, negative = inhibition in experiment [3] (at 38 µM (top of the series)) is -13.6%. Also, the activity, negative = inhibition in experiment [4] (at 38 µM (top of the series)) was -24.2%.

As to `CCCN1CCC[C@@H]2Cc3nc(N)ncc3C[C@H]21`, the result in experiment [1] was inactive. Also, in experiment [2], the Potency result is “inactive”. In experiment [3] (at 38 µM (top of the series)), the activity change, negative = inhibition was -3.63%. Further, the activity, negative = inhibition in experiment [4] (at 38 µM (top of the series)) is -19.8%.

For `NCC1(CC(=O)O)CCCCC1`, the result in experiment [1] was inactive. Besides, in experiment [2], the Potency entry was “inactive”. The activity change, negative = inhibition in experiment [3] (at 17.2 µM (top of the series)) is -5.52% and 10.6%; in experiment [3] (at 38 µM (top of the series)), 3.24%. Also, the activity, negative = inhibition is -0.102% and 1.2% in experiment [4] (at 17.2 µM (top of the series)); -12.4% in experiment [4] (at 38 µM (top of the series)). The Potency in experiment [5] is > 46 µM and > 20.6 µM.
